# Values without a mark were called inactive.
# How the values were obtained:
# [1] = test system: Caenorhabditis elegans dauer (daf-2(e1370)); assay: proportion of mobile C. elegans dauer larvae relative to DMSO control (fraction of DMSO control); higher = more viable, less nematicidal, active = 0.63 or less; extreme values may be limits of the assay; details: 60 µM; 5 days; temperature: 20 °C
# Method in brief: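 Compound was added by pinning to 60 µM final, giving 0.6% v/v DMSO, in 96-well plates containing about 20 C. elegans dauers per well in liquid NGM. These dauers came from synchronized larvae held on MYOB plates with E. coli OP50 for 48 h at 25 °C. Plates were sealed and shaken at 200 rpm at 20 °C for 5 days. Under a dissection microscope, the proportion of mobile worms was scored relative to DMSO wells, and two biological replicates were averaged.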
# Ditylenchus dipsaci = assay: proportion of mobile D. dipsaci (mixed stage) relative to DMSO control (fraction of DMSO control); higher = more viable, less nematicidal, active = 0.86 or less; extreme values may be limits of the assay; details: 60 µM; 5 days; temperature: 20 °C
# Method in brief: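 Ditylenchus dipsaci nematodes were cultured on pea plants in Gamborg B-5 agar, then extracted into water through a filter funnel, and roughly 20 worms in distilled water were placed in each well of a 96-well plate. Compound was pinned in to a final concentration of 60 µM (0.6% v/v DMSO), and the sealed plates were shaken at 200 rpm for 5 days at 20 °C. Mobile worms were counted under the microscope after 2 µL of 1 M NaOH was added. Mobility is given relative to DMSO controls as the mean of two biological replicates.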
SMILES,proportion of mobile C. elegans dauer larvae [1],proportion of mobile D. dipsaci (Ditylenchus dipsaci)
Clc1cc(Cl)c(OCc2nc(-c3ccncc3)no2)cc1Cl,1,1
COc1ccc(-c2nnc(SCC(=O)Nc3ccc(C)cc3Br)o2)cc1,1,1
c1ccc(-c2noc(CSc3nc4ccccc4[nH]3)n2)cc1,1,1
Clc1cccc(-c2nc(-c3ccccc3Cl)no2)c1,1,1
CCC(=O)Nc1ccccc1-c1nc(-c2ccncc2)no1,1,1
Cc1ccccc1-c1noc(COc2ccc(Cl)cc2Cl)n1,1,1
COc1cccc(-c2nc(-c3ccc(F)cc3)no2)c1,1,1
CC(C)(C)c1ccc(-c2nc(-c3ccncc3)no2)cc1,1,1
Cc1ccc(SCc2nc(-c3ccccc3)no2)cc1,1,1
COc1ccc(-c2noc(C3CCCCC3)n2)cc1,0.779,1
Cc1csc(NC(=O)CSc2nnc(-c3ccccc3Cl)o2)n1,1,1
Cc1ccc(-c2nc(C3CCCCC3)no2)cc1,1,1
Brc1ccc(CSc2nnc(-c3cccnc3)o2)cc1,1,1
N#Cc1ccc(CSc2nnc(-c3ccccc3)o2)cc1,1,1
c1ccc(-c2nnc(SCc3cccnc3)o2)cc1,–,0.75 (active)
O=C(CSc1nnc(-c2ccc(Cl)cc2)o1)NCc1ccccc1,1,1
Clc1ccc(CSc2nnc(-c3ccccc3)o2)cc1Cl,–,1
Cc1ccc(-c2noc(-c3ccc(-n4nncc4C)cc3)n2)cc1,1,1
O=C(CSc1nnc(-c2ccccc2)o1)Nc1cccc(C(F)(F)F)c1,1,1
Fc1cccc(Cl)c1CSc1nnc(-c2ccccc2)o1,0.977,1
Cc1cc(C)cc(-c2nc(-c3ccc(Cl)cc3)no2)c1,1,1

SMILES,proportion of mobile C. elegans dauer larvae [1],proportion of mobile D. dipsaci (Ditylenchus dipsaci)
Cc1ccc(-c2nc(-c3ccc(C(F)(F)F)cc3)no2)cc1,0.5 (active),1
O=C(CSc1nnc(-c2ccc(Br)cc2)o1)Nc1nccs1,1,1
Cc1ccccc1OCc1nc(-c2ccc(Br)cc2)no1,–,1
Clc1ccccc1OCc1nc(-c2ccccn2)no1,–,1
C#CCOc1ccc(-c2nc(-c3ccccc3)no2)cc1,1,1
Clc1cccc(-c2nc(-c3cccnc3)no2)c1,–,1
O=C(CSc1nnc(-c2ccccc2Cl)o1)Nc1ccc(Br)cn1,1,1
O=C(Nc1ccc(-c2noc(COc3ccccc3Cl)n2)cc1)c1ccccn1,1,1
CCc1cccc(C)c1NC(=O)CSc1nnc(-c2ccccc2)o1,1,1
COC(=O)c1ccc(NC(=O)CSc2nnc(-c3ccc(Cl)cc3Cl)o2)cc1,–,1
Cc1cccc(-c2noc(COc3ccc(Cl)cc3)n2)c1,1,1
Cc1ccc(C)c(-c2nc(-c3ccncc3)no2)c1,0.385 (active),1
Brc1ccc(-c2noc(-c3ccc(Br)o3)n2)o1,1,1
COc1ccccc1-c1nc(-c2ccccc2Cl)no1,1,1
Cc1ccoc1-c1nnc(-c2ccco2)o1,–,0.833 (active)
c1ccc(COc2cccc(-c3nc(-c4ccccn4)no3)c2)cc1,1,1
CCOc1ccc(-c2nc(-c3cccnc3)no2)cc1OCC,–,1
Cc1cccc(-c2nnc(SCC(=O)NCCc3ccccc3)o2)c1,–,1
CCc1ccc(OCc2nc(-c3cccc(OC)c3)no2)cc1,1,1
CN(C(=O)CSc1nnc(-c2ccccc2)o1)c1ccccc1,1,1
CSc1ccccc1-c1nc(-c2cccnc2)no1,0.684,1

# Reference: the supplement of paper PMC11219838
